For 20 molecules, growth inhibition, inhibition and outcome results are on record in PubChem BioAssay.

Assay [1] can be described thus: antimalarial activity against Dd2 strain (AID 2302;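 active means growth inhibition above 50% at the single 2 µM test dose, taken to imply half-maximal potency below 2 µM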;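 further: 0% = DMSO untreated growth and 100% = chloroquine plus artemisinin killed control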). To be noted: P. falciparum Dd2 in RBCs, LDH growth readout, 72 h; at 2 µM; stronger effect = higher value.
Assay [2] in a line: human hepatoma cell viability loss – ATP luminescence, cytotoxicity control for P. falciparum antimalarial project, primary screen (AID 2303;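 active means inhibition above 50%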;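 further: 0% = DMSO wells and 100% = digitonin-killed cells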). To be noted: HepG2 viability, 24-48 h, at 10 µM, stronger effect = higher value.
The target of assay [3] is L-lactate dehydrogenase (Plasmodium falciparum (isolate CDC / Honduras)) (UniProt Q27743). Nature of the assay: PfLDH activity inhibition – cell lysate, 3D7 strain, counter-screen for P. falciparum growth inhibition project (AID 2304).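 Further: 0% = vehicle and 100% = reference inhibitor.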 The following applies: P. falciparum 3D7 crude extract, LDH APAD/NBT absorbance; at 2 µM; stronger effect = higher value. A general note: Counterscreens check selectivity or assay interference.

Assay [4] in a line: inhibition of 3D7 malaria parasite growth – strain 3D7 (AID 2306).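 Further: 0% = DMSO wells and 100% = chloroquine plus artemisinin control wells.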 To be noted: P. falciparum 3D7 erythrocytic growth, LDH absorbance, 72 h; at 2 µM; stronger effect = higher value.
The target of assay [5] is Calcium-dependent protein kinase 1 (Plasmodium falciparum (isolate 3D7)) (UniProt P62344). Nature of the assay: PfCDPK1 kinase inhibitors, biochemical, TCAMS library (AID 1159585; cut-off not given, nearly all actives have IC50 up to about 0.98 µM;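 further: inhibitors leave more ATP so luminescence rises with inhibition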). The following applies: recombinant PfCDPK1, Kinase-Glo ATP depletion luminescence. For orientation: In Kinase-Glo more light means more ATP remaining.
Assay [6] has as its target Plasmodium falciparum protein kinase 6 (PK6, PF3D7_1337100) (UniProt Q8IDW1). Nature of the assay: PfPK6 kinase inhibitors, biochemical, TCAMS library (AID 1159586). The following applies: recombinant PfPK6, Kinase-Glo ATP depletion luminescence.
The target of assay [7] is Protein kinase 7 (PK7), Plasmodium falciparum 3D7 (PF3D7_0213400) (UniProt Q7YTF7). As to the kind of experiment: inhibition of Plasmodium PK7 catalytic activity – biochemical, TCAMS antimalarial set, Kinase-Glo luminescence (AID 1159587). The following applies: recombinant PfPK7, Kinase-Glo ATP depletion luminescence.
Assay [8] deals with Calcium-dependent protein kinase 4 (Plasmodium falciparum (isolate 3D7)) (UniProt Q8IBS5). As to the kind of experiment: PfCDPK4 kinase inhibitors, biochemical, TCAMS library (AID 1159588; cut-off not given, nearly all actives have IC50 up to about 0.91 µM). To be noted: recombinant PfCDPK4, Kinase-Glo ATP depletion luminescence.

Values without a mark were called inactive. For some of these results: Measured potencies and affinities stand elsewhere. Calls of active or inactive are those of the source. Unless noted, how the calls were made is not given here.

Sequence of Protein kinase 7 (PK7), Plasmodium falciparum 3D7 (PF3D7_0213400) (Q7YTF7 1-343): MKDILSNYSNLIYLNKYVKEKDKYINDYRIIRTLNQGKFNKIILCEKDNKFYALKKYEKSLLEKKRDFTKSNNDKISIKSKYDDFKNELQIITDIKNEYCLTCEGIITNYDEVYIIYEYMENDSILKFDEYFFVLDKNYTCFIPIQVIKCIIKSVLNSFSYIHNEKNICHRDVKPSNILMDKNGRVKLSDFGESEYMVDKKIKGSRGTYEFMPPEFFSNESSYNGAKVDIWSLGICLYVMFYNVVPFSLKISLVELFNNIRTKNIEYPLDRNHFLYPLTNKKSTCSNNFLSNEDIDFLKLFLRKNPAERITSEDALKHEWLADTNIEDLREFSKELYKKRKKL
Sequence of Calcium-dependent protein kinase 4 (Plasmodium falciparum (isolate 3D7)) (Q8IBS5 whole entry, looked up): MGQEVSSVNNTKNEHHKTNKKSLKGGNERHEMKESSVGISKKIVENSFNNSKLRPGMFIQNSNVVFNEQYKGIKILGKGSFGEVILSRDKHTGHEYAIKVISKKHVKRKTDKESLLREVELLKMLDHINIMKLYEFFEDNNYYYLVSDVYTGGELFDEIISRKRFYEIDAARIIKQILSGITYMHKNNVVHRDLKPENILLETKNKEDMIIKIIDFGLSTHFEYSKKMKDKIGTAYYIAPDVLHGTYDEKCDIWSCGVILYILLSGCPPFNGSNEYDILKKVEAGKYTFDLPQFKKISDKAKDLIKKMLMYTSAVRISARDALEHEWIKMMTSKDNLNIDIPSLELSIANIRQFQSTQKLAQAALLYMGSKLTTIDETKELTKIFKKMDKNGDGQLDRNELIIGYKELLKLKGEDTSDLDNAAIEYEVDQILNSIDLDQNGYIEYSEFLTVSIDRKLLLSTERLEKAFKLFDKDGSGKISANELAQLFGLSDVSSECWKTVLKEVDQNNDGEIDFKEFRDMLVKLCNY
Sequence of Calcium-dependent protein kinase 1 (Plasmodium falciparum (isolate 3D7)) (P62344 whole entry, looked up): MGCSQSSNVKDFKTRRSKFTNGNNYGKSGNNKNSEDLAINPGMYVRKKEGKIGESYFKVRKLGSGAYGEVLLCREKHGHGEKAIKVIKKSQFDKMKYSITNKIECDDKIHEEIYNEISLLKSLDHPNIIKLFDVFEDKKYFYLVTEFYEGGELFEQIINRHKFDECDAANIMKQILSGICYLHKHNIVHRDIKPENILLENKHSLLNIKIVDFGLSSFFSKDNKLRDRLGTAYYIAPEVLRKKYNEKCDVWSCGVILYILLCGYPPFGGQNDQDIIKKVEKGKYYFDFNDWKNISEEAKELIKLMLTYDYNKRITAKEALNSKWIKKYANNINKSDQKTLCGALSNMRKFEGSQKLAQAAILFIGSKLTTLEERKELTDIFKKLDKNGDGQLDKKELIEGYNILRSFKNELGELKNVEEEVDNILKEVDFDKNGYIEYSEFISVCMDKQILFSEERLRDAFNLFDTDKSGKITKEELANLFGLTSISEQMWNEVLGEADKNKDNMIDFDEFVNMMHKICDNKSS
Sequence of L-lactate dehydrogenase (Plasmodium falciparum (isolate CDC / Honduras)) (Q27743 whole entry, looked up): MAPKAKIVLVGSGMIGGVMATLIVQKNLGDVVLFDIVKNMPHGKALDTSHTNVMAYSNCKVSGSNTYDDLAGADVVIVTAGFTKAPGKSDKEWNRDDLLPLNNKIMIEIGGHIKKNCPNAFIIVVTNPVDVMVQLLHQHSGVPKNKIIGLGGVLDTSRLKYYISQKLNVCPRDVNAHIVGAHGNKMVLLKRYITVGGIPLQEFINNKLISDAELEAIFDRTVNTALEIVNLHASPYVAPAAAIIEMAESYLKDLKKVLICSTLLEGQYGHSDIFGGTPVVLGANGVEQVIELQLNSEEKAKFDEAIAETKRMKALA
Sequence of Plasmodium falciparum protein kinase 6 (PK6, PF3D7_1337100) (Q8IDW1 1-305): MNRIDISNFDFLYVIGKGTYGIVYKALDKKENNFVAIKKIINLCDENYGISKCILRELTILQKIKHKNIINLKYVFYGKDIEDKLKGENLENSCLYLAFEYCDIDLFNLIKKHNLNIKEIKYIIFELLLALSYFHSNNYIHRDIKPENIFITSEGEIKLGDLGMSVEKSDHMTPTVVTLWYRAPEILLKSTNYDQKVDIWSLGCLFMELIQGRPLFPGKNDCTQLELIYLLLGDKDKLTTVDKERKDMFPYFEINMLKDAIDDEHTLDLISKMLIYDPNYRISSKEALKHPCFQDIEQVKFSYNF

With `O=C(Nc1cccc(-c2nn3ccccc3c2-c2ccnc(Nc3cccc(F)c3)n2)c1)c1c(F)ccc(F)c1F`, the growth inhibition was 73% (active) in assay [1] and 96% (active) in assay [4]. Further, the inhibition (as a rule, the drop in the measured response relative to a control, in per cent) in assay [2] was 33%; in assay [3] it was -1%. Further, the result in assay [5], in assay [6], in assay [7] and in assay [8] was inactive.

Consider `CCC(ON1C(N)=NC(N)=NC1(C)C)c1ccc(Cl)cc1` (stereo not given), for which the figures for the growth inhibition in assay [1] and in assay [4] were 90% (active) and 91% (active), respectively. In addition, the inhibition in assay [2] is 68% (active); in assay [3] it was 3%. Also, the outcome in assay [5], in assay [6], in assay [7] and in assay [8] was inactive.

In the case of `COc1cccc(NC(=O)NC2CCN(CCCCCNC(=O)/C=C/c3ccc(Cl)c(Cl)c3)CC2)c1`, the growth inhibition is 8% in assay [1] and 102% (active) in assay [4]. Moreover, the inhibition is 14% in assay [2] and -1% in assay [3]. The outcome in assay [5], in assay [6], in assay [7] and in assay [8] was inactive.

In the case of `O=C(Nc1cccc(CN2CCCN(Cc3ncc[nH]3)CC2)c1)c1cc2ccccc2s1`, the results for the growth inhibition in assay [1] and in assay [4] were 35% and 99% (active), respectively. Besides, the inhibition in assay [2] was 22%; in assay [3], -2%. In addition, the result in assay [5], in assay [6], in assay [7] and in assay [8] was inactive.

For `CCCCCCn1c(Sc2ccc(C#N)c([N+](=O)[O-])c2)nnc1-c1ccc(Cl)cc1`, the growth inhibition is 48% in assay [1] and 93% (active) in assay [4]. The inhibition in assay [2] is 23%; in assay [3] it was 0%. Moreover, the result in assay [5], in assay [6], in assay [7] and in assay [8] was inactive.

As for `CCC(C)(C)c1ccc(OCC(O)CN2CCCCC2)c(C(C)(C)CC)c1` (stereo not given), the results for the growth inhibition in assay [1] and in assay [4] were 26% and 91% (active), respectively. The inhibition is 14% in assay [2] and -9% in assay [3]. Also, the outcome in assay [5], in assay [6], in assay [7] and in assay [8] was inactive.

As to `COc1ccccc1CNc1nc(Nc2ccccc2C)nc2ccccc12`, the growth inhibition in assay [1] was 67% (active); in assay [4] it was 101% (active). Further, the inhibition was 24% in assay [2] and -1% in assay [3]. Moreover, the result in assay [5], in assay [6], in assay [7] and in assay [8] was inactive.

As to `CCCOc1cc(NC(=O)Nc2ccnc3ccccc23)cc(OCCC)c1`, the growth inhibition is 98% (active) in assay [1] and 102% (active) in assay [4]. Further, the inhibition was 6% in assay [2] and -1% in assay [3]. The result in assay [5], in assay [6], in assay [7] and in assay [8] was inactive.

As to `CCC(NCc1ccc(-c2cncc(C(=O)NCC(C)C)c2)cc1)c1ccccc1` (stereo not given), the growth inhibition is 8% in assay [1] and 86% (active) in assay [4]. Further, the figures for the inhibition in assay [2] and in assay [3] were 14% and 2%, respectively. Also, the outcome in assay [5], in assay [6], in assay [7] and in assay [8] was inactive.

In the case of `c1cncc(CCNCc2ccc(-c3ccc(-c4nc5ccccc5[nH]4)s3)cc2)c1`, the growth inhibition in assay [1] was 99% (active); in assay [4], 101% (active). In addition, the inhibition in assay [2] is 35%; in assay [3], -3%. For the same molecule, the outcome in assay [5], in assay [6], in assay [7] and in assay [8] was inactive.

`COc1ccc(-c2cnc3[nH]cc(-c4ccc(CCC(=O)O)cc4)c3c2)cn1`: the growth inhibition was 95% (active) in assay [1] and 98% (active) in assay [4]. The figures for the inhibition in assay [2] and in assay [3] were 25% and -5%, respectively. Moreover, the outcome in assay [5], in assay [6], in assay [7] and in assay [8] was inactive.

In the case of `FC(F)(F)c1ccc2nc(-c3ccc(-c4cccc(CNCc5cnn(-c6ccccc6)n5)c4)cc3)[nH]c2c1`, the values for the growth inhibition in assay [1] and in assay [4] were 83% (active) and 99% (active), respectively. Besides, the results for the inhibition in assay [2] and in assay [3] were 19% and -1%, respectively. In addition, the result in assay [5], in assay [6], in assay [7] and in assay [8] was inactive.

With `CCC(C)Oc1ccc2nc(N)nc(N)c2c1Cl` (stereo not given), the growth inhibition in assay [1] is -1%; in assay [4] it was 96% (active). Also, the inhibition in assay [2] was 57% (active); in assay [3], -2%. Also, the outcome in assay [5], in assay [6], in assay [7] and in assay [8] was inactive.

As for `CSc1c(CNCCCNc2cc(=O)c3ccccc3[nH]2)[nH]c2ccccc12`, the values for the growth inhibition in assay [1] and in assay [4] were 21% and 87% (active), respectively. Further, the inhibition in assay [2] was 0%; in assay [3], 2%. The result in assay [5], in assay [6], in assay [7] and in assay [8] was inactive.

Turning to `CC(=O)Nc1nc(C(=O)Nc2cccc(-c3ccc(-c4nc5c(C)cccc5[nH]4)cc3)c2)cs1`, the growth inhibition is 61% (active) in assay [1] and 100% (active) in assay [4]. The values for the inhibition in assay [2] and in assay [3] were 100% (active) and -3%, respectively. The outcome in assay [5], in assay [6], in assay [7] and in assay [8] was inactive.

Turning to `NC1=NC2(CCCC2)C(c2ccc(Cl)c(Cl)c2)C(N)=N1` (stereo not given), the growth inhibition in assay [1] is 3%; in assay [4] it was 92% (active). Also, the inhibition in assay [2] was 7%; in assay [3], -1%. Besides, the result in assay [5], in assay [6], in assay [7] and in assay [8] was inactive.

`Cc1cc(CN2CC[C@H](NC(=O)c3ccc(Cl)c(Cl)c3)C2)ccc1OCCCN(C)C`: the growth inhibition is 35% in assay [1] and 99% (active) in assay [4]. Besides, the inhibition is 41% in assay [2] and 0% in assay [3]. Also, the outcome in assay [5], in assay [6], in assay [7] and in assay [8] was inactive.

As to `NC1=NC(c2ccccc2)(c2ccccn2)C(=O)N1CCCc1ccccc1` (stereo not given), the growth inhibition in assay [1] was 64% (active); in assay [4], 85% (active). Further, the inhibition in assay [2] was -1%; in assay [3] it was -2%. Besides, the result in assay [5], in assay [6], in assay [7] and in assay [8] was inactive.

Regarding `O=S(=O)(Nc1ccc2nccc(N3CCNCC3)c2c1)c1ccc2c(Cl)cccc2c1`, the figures for the growth inhibition in assay [1] and in assay [4] were 2% and 100% (active), respectively. For the same molecule, the values for the inhibition in assay [2] and in assay [3] were 11% and -2%, respectively. Besides, the result in assay [5], in assay [6], in assay [7] and in assay [8] was inactive.

Consider `C[C@@H]1CN(c2ccnc3ccc(Sc4ccc(Oc5ccccc5)cc4)cc23)C[C@H](C)N1`, for which the results for the growth inhibition in assay [1] and in assay [4] were 99% (active) and 100% (active), respectively. Besides, the inhibition in assay [2] is 33%; in assay [3], 7%. The outcome in assay [5], in assay [6], in assay [7] and in assay [8] was inactive.
